# From publication PMC7862700, “An all-to-all approach to the identification of sequence-specific readers for epigenetic DNA modifications on cytosine”
# Legend:
# Assay in all cases: DAPPL (digital affinity profiling via proximity ligation, sequencing); 10 mM Tris-HCl pH 7.5, 50 mM NaCl, 1 mM DTT, 4% glycerol, room temperature, 30 min; GST-TFs on glutathione beads, 16-mer random dsDNA library, 0.1% formaldehyde crosslink after washing; high values mean tight binding
# Settings in all cases: protein: recombinant; tags: N-terminal GST; dsDNA, one strand shown
# FLI1 = target: T1, FLI1 (Homo sapiens, UniProt Q01543 1-452)
# T1 sequence: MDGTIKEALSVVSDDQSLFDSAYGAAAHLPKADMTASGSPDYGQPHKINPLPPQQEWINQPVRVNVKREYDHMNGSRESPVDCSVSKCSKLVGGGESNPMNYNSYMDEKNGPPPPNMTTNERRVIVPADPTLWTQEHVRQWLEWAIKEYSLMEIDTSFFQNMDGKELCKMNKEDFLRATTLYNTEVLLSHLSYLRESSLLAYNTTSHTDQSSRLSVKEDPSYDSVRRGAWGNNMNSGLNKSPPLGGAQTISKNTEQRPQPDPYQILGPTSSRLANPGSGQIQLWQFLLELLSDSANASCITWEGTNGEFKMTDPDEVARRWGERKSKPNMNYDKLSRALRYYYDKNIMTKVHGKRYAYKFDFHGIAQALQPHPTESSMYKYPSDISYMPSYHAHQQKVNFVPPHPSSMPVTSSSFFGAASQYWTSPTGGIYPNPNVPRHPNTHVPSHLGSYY
# How it was run: (§1)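 Binding signal is each hexamer's read frequency for a factor divided by its frequency in the tag-only sample. The factors were GST-fused human transcription factors from yeast, captured on glutathione beads, DNA-barcoded and pooled with that sample. Pools were incubated with 200 nmole of a random double-stranded 16-mer DNA library in Tris/NaCl/DTT/glycerol buffer at room temperature for 30 min, then washed, crosslinked with 0.1% formaldehyde, proximity-ligated with BsaI/T4 ligase (1 h, 37 °C), PCR-amplified and sequenced on an Illumina NextSeq500.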
# ELK1 = target: T2, ELK1 (Homo sapiens, UniProt P19419 1-428)
# T2 sequence: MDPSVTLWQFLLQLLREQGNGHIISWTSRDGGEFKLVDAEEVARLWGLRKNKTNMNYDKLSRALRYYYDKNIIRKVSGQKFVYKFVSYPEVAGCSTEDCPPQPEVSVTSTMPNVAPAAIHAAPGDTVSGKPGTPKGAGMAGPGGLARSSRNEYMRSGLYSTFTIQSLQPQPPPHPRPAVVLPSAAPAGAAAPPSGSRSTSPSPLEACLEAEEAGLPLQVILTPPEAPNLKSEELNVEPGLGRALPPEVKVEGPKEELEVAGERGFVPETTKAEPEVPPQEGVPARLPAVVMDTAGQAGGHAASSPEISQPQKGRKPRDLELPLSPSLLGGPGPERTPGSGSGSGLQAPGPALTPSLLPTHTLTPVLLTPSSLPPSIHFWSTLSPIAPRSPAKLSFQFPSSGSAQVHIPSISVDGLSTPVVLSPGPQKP
# How it was run: as §1
# GABPA = target: T3, GABPA (Homo sapiens, UniProt Q06546 1-454)
# T3 sequence: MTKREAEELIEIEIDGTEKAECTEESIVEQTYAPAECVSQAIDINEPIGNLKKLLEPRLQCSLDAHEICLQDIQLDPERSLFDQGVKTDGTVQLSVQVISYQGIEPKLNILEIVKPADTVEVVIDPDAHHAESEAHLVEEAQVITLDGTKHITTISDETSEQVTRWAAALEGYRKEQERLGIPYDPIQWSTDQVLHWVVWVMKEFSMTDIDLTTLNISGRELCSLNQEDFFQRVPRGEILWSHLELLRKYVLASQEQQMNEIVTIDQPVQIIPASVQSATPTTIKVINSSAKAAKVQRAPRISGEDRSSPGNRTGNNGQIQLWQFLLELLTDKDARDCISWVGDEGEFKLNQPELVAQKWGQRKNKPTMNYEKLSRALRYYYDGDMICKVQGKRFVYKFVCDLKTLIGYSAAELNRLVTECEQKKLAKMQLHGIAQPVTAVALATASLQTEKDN
# How it was run: as §1
# ERG = target: T4, ERG (Homo sapiens, UniProt P11308 1-479)
# T4 sequence: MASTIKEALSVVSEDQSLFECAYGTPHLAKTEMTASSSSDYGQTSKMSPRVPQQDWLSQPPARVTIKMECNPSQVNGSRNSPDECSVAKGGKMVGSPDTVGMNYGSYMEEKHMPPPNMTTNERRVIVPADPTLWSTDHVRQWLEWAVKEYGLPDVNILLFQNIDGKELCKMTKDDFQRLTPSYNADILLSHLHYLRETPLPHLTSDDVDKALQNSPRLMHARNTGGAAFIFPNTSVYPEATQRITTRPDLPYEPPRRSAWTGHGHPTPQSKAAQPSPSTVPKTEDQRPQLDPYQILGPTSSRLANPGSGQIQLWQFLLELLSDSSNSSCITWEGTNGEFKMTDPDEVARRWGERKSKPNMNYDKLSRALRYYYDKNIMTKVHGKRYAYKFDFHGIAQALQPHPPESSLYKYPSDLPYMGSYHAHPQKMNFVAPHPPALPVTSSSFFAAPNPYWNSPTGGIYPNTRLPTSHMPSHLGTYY
# How it was run: as §1
# ELF1 = ELF1 (Homo sapiens, UniProt P32519 1-619)
# Sequence of ELF1 (P32519 whole entry): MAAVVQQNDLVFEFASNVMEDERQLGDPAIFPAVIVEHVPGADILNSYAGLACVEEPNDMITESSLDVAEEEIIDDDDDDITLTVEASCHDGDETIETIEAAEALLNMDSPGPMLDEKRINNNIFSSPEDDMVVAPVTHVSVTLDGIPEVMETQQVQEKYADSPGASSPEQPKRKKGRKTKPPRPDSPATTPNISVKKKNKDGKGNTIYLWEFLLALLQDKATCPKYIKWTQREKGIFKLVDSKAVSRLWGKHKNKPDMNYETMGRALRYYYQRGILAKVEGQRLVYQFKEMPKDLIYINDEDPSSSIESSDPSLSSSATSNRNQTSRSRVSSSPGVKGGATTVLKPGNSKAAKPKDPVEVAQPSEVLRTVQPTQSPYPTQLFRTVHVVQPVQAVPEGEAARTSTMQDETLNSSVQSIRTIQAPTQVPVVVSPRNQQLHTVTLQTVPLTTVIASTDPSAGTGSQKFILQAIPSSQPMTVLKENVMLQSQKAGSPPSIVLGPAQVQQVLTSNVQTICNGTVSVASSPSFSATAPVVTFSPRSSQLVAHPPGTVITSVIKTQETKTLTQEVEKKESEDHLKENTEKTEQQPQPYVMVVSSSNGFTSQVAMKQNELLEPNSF
# How it was run: as §1
# EHF = target: T5, EHF (Homo sapiens, UniProt Q9NZC4 1-300)
# T5 sequence: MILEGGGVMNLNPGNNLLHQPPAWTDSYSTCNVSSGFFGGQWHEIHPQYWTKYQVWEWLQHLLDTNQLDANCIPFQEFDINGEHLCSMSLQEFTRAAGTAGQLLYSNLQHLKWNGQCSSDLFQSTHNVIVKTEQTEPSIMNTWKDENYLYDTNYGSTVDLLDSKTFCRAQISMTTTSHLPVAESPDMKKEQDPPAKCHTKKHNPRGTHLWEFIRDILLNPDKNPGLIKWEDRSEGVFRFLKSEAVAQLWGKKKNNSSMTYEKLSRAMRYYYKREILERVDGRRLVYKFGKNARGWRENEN
# How it was run: as §1
# SPI1 = SPI1 (Homo sapiens, UniProt P17947 1-270)
# How it was run: as §1
# SPIB = SPIB (Homo sapiens, UniProt Q01892 1-262)
# Sequence of SPIB (Q01892 whole entry): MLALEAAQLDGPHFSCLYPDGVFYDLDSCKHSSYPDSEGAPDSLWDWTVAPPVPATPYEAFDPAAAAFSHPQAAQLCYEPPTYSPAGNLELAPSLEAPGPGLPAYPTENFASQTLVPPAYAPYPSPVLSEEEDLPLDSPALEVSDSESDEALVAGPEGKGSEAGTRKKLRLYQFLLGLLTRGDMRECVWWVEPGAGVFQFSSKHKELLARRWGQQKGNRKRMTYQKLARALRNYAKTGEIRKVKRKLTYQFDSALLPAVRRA
# How it was run: as §1
# ELK3 = target: T6, ELK3 (Homo sapiens, UniProt P41970 1-407)
# T6 sequence: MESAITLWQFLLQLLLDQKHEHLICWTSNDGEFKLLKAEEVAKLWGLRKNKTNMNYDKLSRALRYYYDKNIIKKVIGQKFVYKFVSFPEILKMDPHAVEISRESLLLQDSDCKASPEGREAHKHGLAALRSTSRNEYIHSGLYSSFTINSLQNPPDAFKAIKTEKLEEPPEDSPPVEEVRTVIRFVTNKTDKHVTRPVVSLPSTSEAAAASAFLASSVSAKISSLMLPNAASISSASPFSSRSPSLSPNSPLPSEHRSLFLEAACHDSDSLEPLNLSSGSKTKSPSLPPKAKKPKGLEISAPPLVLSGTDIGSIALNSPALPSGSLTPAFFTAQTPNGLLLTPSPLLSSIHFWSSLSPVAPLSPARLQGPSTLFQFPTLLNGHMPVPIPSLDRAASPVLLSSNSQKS
# How it was run: as §1
# FEV = target: T7, FEV (Homo sapiens, UniProt Q99581 1-238)
# T7 sequence: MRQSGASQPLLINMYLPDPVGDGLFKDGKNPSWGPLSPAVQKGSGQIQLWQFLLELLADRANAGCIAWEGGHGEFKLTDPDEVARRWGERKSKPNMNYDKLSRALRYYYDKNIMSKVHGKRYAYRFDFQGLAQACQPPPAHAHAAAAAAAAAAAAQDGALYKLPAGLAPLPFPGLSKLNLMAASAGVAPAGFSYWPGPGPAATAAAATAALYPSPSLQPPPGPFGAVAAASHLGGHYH
# How it was run: as §1
sequence,measurement,setting,value
GCACCT,binding signal,FLI1,"1.07 fold enrichment (6-mer frequency, TF over GST control)"
same,binding signal,ELK1,"1.01 fold enrichment (6-mer frequency, TF over GST control)"
same,binding signal,GABPA,"1.12 fold enrichment (6-mer frequency, TF over GST control)"
same,binding signal,ERG,"1.07 fold enrichment (6-mer frequency, TF over GST control)"
same,binding signal,ELF1,"1.16 fold enrichment (6-mer frequency, TF over GST control)"
same,binding signal,EHF,"1.18 fold enrichment (6-mer frequency, TF over GST control)"
same,binding signal,SPI1,"1.05 fold enrichment (6-mer frequency, TF over GST control)"
same,binding signal,SPIB,"1.13 fold enrichment (6-mer frequency, TF over GST control)"
same,binding signal,ELK3,"1.05 fold enrichment (6-mer frequency, TF over GST control)"
same,binding signal,FEV,"1.04 fold enrichment (6-mer frequency, TF over GST control)"
